Experimental findings from PubChem BioAssay AID720650 (Broad Institute, 2013) are described below.

Active and inactive are the calls of the source. No rule for the calls is given here.

The nature of the test: C difficile toxins, biochemical counterscreen, UDPG substrate absence, confirmatory dose response (AID 720650). As to conditions: series mostly up to 19.5 µM; activity change, negative = inhibition: at the top concentration.
On to `COC(=O)C1=C(c2ccc(F)cc2OCc2ccccc2)C[C@@H]2CC[C@H]1N2C(=O)NCCOc1ccccc1`, for which the “activity change, negative = inhibition” value was 6.43% (inactive).
On to `COCCn1c(NC(=S)NC(=O)C2CC2)cc(=O)[nH]c1=O`, for which the “activity change, negative = inhibition” value is -10.3% (inactive).
In the case of `O=C(CC(=O)N/N=C/c1ccc(O)cc1)N/N=C/c1ccc(O)cc1`, the AC50 is 9.03 µM (active).
On to `CCCSc1nc2c([nH]1)c(=O)n(C)c(=S)n2C`, for which the “activity change, negative = inhibition” value is -18.3% (inactive).
In the case of `O=C(N/C(=C\c1ccc(O)cc1)C(=O)N1CCCCC1)c1ccccc1`, the “activity change, negative = inhibition” value was -3.64% (inactive).
Same read-out and setting: the figure for `O=C(c1cn(-c2ccccc2)nc1-c1ccncc1)n1nnc2ccccc21` is -3.97% (inactive); for `Cn1cc(S(=O)(=O)CC(=O)N2CCCc3ccccc32)c2ccccc21` it is -8.72% (inactive).
Consider `Oc1ccc(/C=N/N2CCN(c3ccccn3)CC2)cc1`, for which the AC50 is 15 µM (active).
In the case of `Cc1[nH]c(=O)c(C#N)c2c1CCCC2`, the “activity change, negative = inhibition” value was -9.64% (inactive).
`COc1ccccc1/C=N/NC(=O)CC(=O)NCc1ccccc1`: the AC50 was > 39 µM (inactive).
Consider `CSc1ccccc1NC(=O)C1=CC(c2ccc(C)cc2)=NS(=O)(=O)N1C`, for which the “activity change, negative = inhibition” value was -9.44% (inactive).
With `CN(C)c1ccc(C(=O)OCC#CCSc2nnc(-c3cccc4ccccc34)o2)cc1`, the “activity change, negative = inhibition” value was -7.71% (inactive).
The same measure, in the same setting: the same measure for `CNC(C(=O)c1ccccc1)C(OC)c1cccc([N+](=O)[O-])c1` (centres undefined): -4.43% (inactive).
Turning to `CCCCN(C)c1c(C)nc2ccc(C(=O)NCc3cccs3)cn12`, the concentration at half-maximal activity (AC50) was 20.4 µM (active).
`CN1CCN(/N=C/c2c[nH]c3ccccc23)CC1`: the AC50 was > 39 µM (inactive).
Regarding `Cc1cc(C)nc(/N=C(\N)Nc2ccccc2-c2ccccc2)n1`, the AC50 is > 39 µM (inactive).
Still for that read-out and setting: the same measure for `Cc1cc(C)c(C)c(S(=O)(=O)N2CCCCC2C(=O)O)c1C` (centres undefined): > 39 µM (inactive).
Take `O=c1[nH]c(/C=C\c2ccc(O)cc2)nc(O)c1[N+](=O)[O-]`: the AC50 was 12.2 µM (active).
For the molecule `O=C(C[C@@H]1C[C@H]2c3cc(NC(=O)c4ccc5c(c4)OCO5)ccc3O[C@H]2[C@H](CO)O1)NCc1cccc(F)c1`, the “activity change, negative = inhibition” value was -1.94% (inactive).
`C[N+]1(CCCCSc2ccc(O)cc2)CCCCC1`: the AC50 was > 39 µM (inactive).
Turning to `CC(Sc1nc2ccccc2n1C)C(=O)Nc1ccc(N2CCOCC2)cc1` (centres undefined), the “activity change, negative = inhibition” value is -16.8% (inactive).
In the case of `Oc1ccc(Cc2ccc(Cl)cc2)c(O)c1`, the AC50 is > 39 µM (inactive).
Turning to `COc1ccc(C2=NS(=O)(=O)N(C)C(C(=O)NCc3ccccc3)=C2)cc1OC`, the “activity change, negative = inhibition” value is -0.969% (inactive).
Turning to `Nn1c(SCc2ccccc2F)nnc1-c1ccccn1`, the “activity change, negative = inhibition” value was 4.52% (inactive).
Regarding `Cc1ccc(CNC(=O)Nc2cccc(C)c2)cc1`, the “activity change, negative = inhibition” value is -1.63% (inactive).
Turning to `CCOc1ccc(C(CC(=O)O)NC(=O)C23CC4CC(CC(C4)C2)C3)cc1OC` (centres undefined), the “activity change, negative = inhibition” value was -6.53% (inactive).
Take `CC(=O)Nc1ccc(N(C(=O)c2ccco2)C(C(=O)NC2CCCC2)c2cccs2)cc1` (centres undefined): the “activity change, negative = inhibition” value is -2.84% (inactive).
Take `O=C(O)c1cccnc1SCc1ccccc1Cl`: the “activity change, negative = inhibition” value is -15% (inactive).
For `O=C(Cn1cc(COc2ccc(Cl)c(Cl)c2)nn1)NS(=O)(=O)c1ccccc1OC(F)(F)F`, the “activity change, negative = inhibition” value was -6.92% (inactive).
Still for that read-out and setting: the same measure for `COc1cc2nncc(SC)c2cc1OC`: -3.57% (inactive).
Regarding `Cc1cc(C)c2sc(NNC(=O)C3COc4ccccc4O3)nc2c1` (centres undefined), the half-maximal activity concentration (AC50) is 0.645 µM (active).
Consider `O=C(NCc1ccncc1)[C@@H]1CCCN1C(=O)[C@@H]1CCCN1`, for which the “activity change, negative = inhibition” value is 13.7% (inactive).
In the case of `CC(C)Cc1cc(C(=O)N2CCCC(CO)(Cc3ccc(F)cc3)C2)no1` (centres undefined), the “activity change, negative = inhibition” value is 1.04% (inactive).
On to `O=C1Nc2ccc(Br)cc2C1Cc1ccccc1F` (centres undefined), for which the AC50 was 7.69 µM (active).
For the molecule `COc1cccc(-n2c(SCC(=O)N3CCOCC3)nnc2-c2c[nH]c3ccccc23)c1`, the “activity change, negative = inhibition” value is -10.9% (inactive).
With `COc1cc(/C=C(/NC(=O)c2ccccc2)C(=O)Nc2ccc(O)cc2)c([N+](=O)[O-])cc1OC`, the AC50 was 13.9 µM (active).
On to `COc1cccc(CC(=O)OCC(=O)Nc2c(C)nn(-c3ccccc3)c2C)c1`, for which the “activity change, negative = inhibition” value is 0.671% (inactive).
Same read-out and setting: the figure for `COc1cc(C=C2CN(C)C(=O)C2=O)ccc1O` is -5.77% (inactive).
With `COc1cc2c(cc1O)CC[n+]1cc3c(OC)c(OC)ccc3cc1-2`, the AC50 was > 39 µM (inactive).
